Experimental data taken from PubChem BioAssay (NCI).
About 83,000 compounds went through this panel and 20% of them were active in at least one assay; those are over-represented in the sample as a whole.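 A percent growth of 40 corresponds to 60% growth inhibition; 0 means no net growth; -100 means all cells died. Active threshold: below 10.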 Values without a mark were called inactive. Active and inactive are the calls of the source.

What follows are compounds tested on MDA-MB-468 breast (assay: NCI-60 one-dose screen, 48 h (100 = growth as untreated, 0 = no growth, -100 = all killed)). Settings: 10 µM unless noted.
For `Oc1c(I)cc(I)cc1CNCc1ccccn1`, the growth was 29.3%.
In the case of `COc1cccc2cc(-c3nc(C4CCC(C(=O)O)CC4)n4ncnc(N)c34)[nH]c12` (stereo not given), the growth is reported as -22.3% (active).
For `CCN(CC)S(=O)(=O)c1cccc([N+](=O)[O-])c1`, the growth was 91.4%.
For `CC[C@H](Nc1ncnc2nc[nH]c12)c1nc2cccc(F)c2c(=O)n1-c1ccccc1`, the growth was 3.98% (active).
`OCC(O)COc1ccc(Cl)cc1Cl` (stereo not given) gave a growth of 111%.
`COc1cc(C2CC(c3ccc(Nc4nc(NCCO)nc(N5CCOCC5)n4)cc3)=NN2c2cc(Cl)cc(Cl)c2)cc(OC)c1OC` (stereo not given) showed a growth of 64%.
For `CCOC(=O)CCC[P+](c1ccccc1)(c1ccccc1)c1ccccc1`, the growth was 6.56% (active).
`CCOC(=O)c1cc(C(=O)c2cc(OC)c(OC)c(OC)c2)n2ccc(-c3cc[n+](CC(=O)c4cc(OC)c(OC)c(OC)c4)cc3)cc12` showed a growth of 43.2%.
With `C/C(=N/NC(N)=S)c1ccc(Nc2nc(SCC(C)C)nc(-c3ccc(F)cc3)c2C#N)cc1` the growth was -19.4% (active).
In the case of `NC(CSC(c1ccccc1)(c1ccccc1)c1ccc(F)cc1)C(=O)O` (stereo not given), the growth is reported as -41% (active).
With `Nc1c(C(=O)c2ccccc2)sc2nc(-c3cnccn3)cc(-c3cccs3)c12` the growth was 111%.
In the case of `COc1cc(C2=NN(c3ccccc3)C(c3cccc(Nc4ccnc5cc(C(F)(F)F)ccc45)c3)C2)cc(OC)c1OC` (stereo not given), the growth is reported as 92.2%.
`COc1ccc(-n2c(C)cc(-c3ccccc3)c2C)cc1` was tested, and the growth was -6.9% (active).
`CCC(O)CC(CC)CO` (stereo not given) was tested, and the growth was 113%.
`O=S(=O)(Nc1ccc2ccccc2c1)N1CCCCC1` was tested, and the growth was 12.8%.
`O=P(O)(O)C(O)(Cc1cccnc1)P(=O)(O)O` gave a growth of 80.6%.
With `O=C1c2c(c3c4cccnc4[nH]c3c3ccc4ccccc4c23)C(=O)N1CCN1CCOCC1` the growth was 62.8%.
With `Cc1ccc(-c2nc(N3CCNCC3)c3oc(-c4ccccc4)nc3n2)cc1` the growth was -31.4% (active).
Compound `COc1cc2cc(NCc3ccc(OC(F)F)cc3)nc(C)c2cc1OC` has a growth of 64.4%.
`Cn1cc(-c2csc(-c3cn(CCCN4CCOCC4)c4ccc(F)cc34)n2)c2cccnc21` showed a growth of 49.3%.
With `Cc1ccc(C2CC(c3ccc(Nc4nc(NCCO)nc(NCCO)n4)cc3)=NN2c2ccc(Cl)cc2)cc1` (stereo not given) the growth was 73.2%.
In the case of `CCOC(=O)c1sc(-c2ccc(OS(=O)(=O)c3ccc(C(C)(C)C)cc3)c(C=O)c2)nc1C`, the growth is reported as 1.65% (active).
For `[2H]C([2H])([2H])Oc1ccc(F)cc1/C=C/C(=O)/C=C(/C=C/c1cc(F)ccc1OC([2H])([2H])[2H])OB(F)F`, the growth was 69.5%.
Compound `COc1ccc(NCc2cn(-c3ccc(C(=O)O)cc3)nc2-c2cc(C(F)(F)F)cc(C(F)(F)F)c2)cc1` has a growth of 112%.
`Cc1cc2ccccc2nc1-c1ccccc1F` was tested, and the growth was 105%.
In the case of `COc1ccc(C2=C(c3ccccc3)c3ccc(OC(C)=O)cc3OC2(C)C)cc1`, the growth is reported as 86.2%.
With `S=C1NCc2cncnc2N1` the growth was 99.7%.
In the case of `COc1cnc2c(c1)C(=O)c1c-2n(CCCNC2=NCCS2)c(=O)c2cc(F)ccc12`, the growth is reported as -17.6% (active).
For `O=c1c2cc(Br)cc(Br)c2nc(-c2ccc(Cl)cc2)n1/N=C/c1cccc(F)c1`, the growth was 62.6%.
`O=C(O)c1cc([N+](=O)[O-])ccc1Oc1ccccc1` showed a growth of 101%.
With `CN(C)C1CCN(Cc2ccc(NC(=O)c3cncc(C#Cc4cnc(N)c5ncccc45)c3)cc2C(F)(F)F)CC1` the growth was 67%.
In the case of `NC(=NCc1ccccc1)C(N=Nc1ccccc1)C(=O)NCc1ccccc1` (stereo not given), the growth is reported as 55.3%.
For `CC(C)=CCc1cc(O)cc2c1OC(C=C(C)C)C1=C2C(=O)C2=C(C1=O)S(=O)(=O)CCN2` (stereo not given), the growth was -31.2% (active).
With `O=c1oc2ccc(Cl)cc2c(=O)n1-c1ccc(Cl)cc1F` the growth was 2.01% (active).
With `O=c1[nH]cnc2nc[nH]c12` the growth was 100%.
With `COc1cc2cc3c(nc2cc1OC)CCN3Cc1ccc(NC(=O)c2ccc(Cl)c(C(F)(F)F)c2)cc1` the growth was 12.9%.
`CCOC(=O)C(=Cc1ccc(C#N)cc1)C(=O)OCC` gave a growth of 15.6%.
With `OC(c1cc(C23CC4CC(CC(C4)C2)C3)nc2c(Cl)cc(Cl)cc12)C1CCCCN1` (stereo not given) the growth was -89.7% (active).
For `Cc1ccc(C)n1-c1ccccc1-n1c(C)ccc1C`, the growth was 104%.
`Nc1nc(Nc2ccc(F)cc2)nn1C(=O)c1cc(Cl)ccc1Cl` was tested, and the growth was 60.6%.
